CHX counter: counter-screen hit for Shiga toxin inhibitors, cycloheximide. AID 2314. actives 12% (n = 300,000). max response, %. cell reporter, cycloheximide protein synthesis inhibition counterscreen; in the data active = max response mostly above about 13%, no sharp cut-off; inactive = mostly below about 14%; also: read at 38.3 µM for the half of the compounds with a filed dose
NS1 inh: influenza NS1 inhibition | actives 0.4% (n = 270,000) | Potency, µM (top dose mostly 46.1 µM); also: actives are rising curves; nearly all actives have a fitted effect of over 50% in size
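S. cerevisiae expressing influenza A NS1, grown in glucose, washed, then diluted 1:100 into pH 6.0 -URA galactose medium with 23 nl compound. Growth recovery read as OD600; NS1-free strain serves as control.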
Shiga inhibitor: inhibitors of Shiga toxin in Vero cells; Vero cells, Shiga toxin protein synthesis inhibition reporter; inhibition, % at 38.7 µM; actives 9.2% (n = 290,000); in the data active = inhibition mostly above about 28%, no sharp cut-off; inactive = mostly below about 43%
SARS PLpro yeast: blocks SARS-CoV papain-like protease in a yeast assay; S. cerevisiae expressing SARS-CoV PLpro, growth rescue; Potency, µM (titrated, usually from 32.9 µM), hits mostly activators; actives 0.19% (n = 330,000); also: nearly all actives have a fitted effect of over 55% in size
Each line names hits and unclear results; the compound was inactive in the other large screens; ! = a repeat was not active. An excerpt weighted towards active compounds, which were near 12% of everything screened. Unless noted, calls follow the shape of the full dose curve.

O=C(CCC(=O)N1CCN(c2ccc(F)cc2)CC1)N1CCN(c2ccc(F)cc2)CC1	none
COC(=O)c1c(C)[nH]c(C(=O)OC(C)C(=O)N(C)C2CCCCC2)c1C (centres undefined)	none (no result: CHX counter, NS1 inh, Shiga inhibitor)
O=C(COC(=O)CCc1c[nH]c2ccccc12)NCc1ccc2c(c1)OCO2	none
CC(C)C(OC(=O)c1ccco1)C(=O)NCc1cccs1 (centres undefined)	none
Cc1ccc(-c2nc3cccnc3s2)cc1NC(=O)C1c2ccccc2Oc2ccccc21	CHX counter 30
O=C(O)C1CC2(C1)CC(C(=O)O)C2 (centres undefined)	none (no result: CHX counter, Shiga inhibitor, SARS PLpro yeast)
CCOc1c(Br)cc(CNc2ccc3c(c2)OCCO3)cc1OC	CHX counter 49, Shiga inhibitor 97
COc1cc(OC)cc(-c2nnc3n2N=C(c2cc(OC)ccc2OC)CS3)c1	none (no result: NS1 inh, SARS PLpro yeast)
CC(C)Oc1ccc(C2CC(=O)N(c3ccc(C(=O)O)cc3)C2=O)cc1 (centres undefined)	none
CN(CC(=O)Nc1ccccc1Cl)C(=O)C1CCN(C(=O)c2ccc(F)cc2)CC1	none (no result: CHX counter, NS1 inh, Shiga inhibitor)
Cc1nnc(SCC(=O)c2c(N)n(C)c(=O)n(C)c2=O)n1Cc1ccccc1	SARS PLpro yeast 22µM
Nc1cnc(-c2ccccc2)nc1Cl	Shiga inhibitor 12.6
Cc1cccc(-n2ncc3c(NCc4ccco4)ncnc32)c1	CHX counter 35, Shiga inhibitor 64
COC(=O)c1ccccc1NC(=O)CN(c1c(C)cccc1C)S(C)(=O)=O	none
c1ccc2nc3ccccc3cc2c1	CHX counter 39.8, Shiga inhibitor 46.6 (no result: NS1 inh, SARS PLpro yeast)
O=C(c1ccc2c(c1)OCO2)C1CCCN(C(=O)Nc2ccc(F)cc2F)C1 (centres undefined)	CHX counter 18
CCC(=O)Nc1nnc(CCc2ccccc2)s1	CHX counter 13
O=C(Cn1cnc2ccccc2c1=O)Nc1ccc2c(c1)OCCO2	CHX counter 46.0, Shiga inhibitor 90.2
CN1CCN(/N=C/c2ccc(Br)cc2)CC1	CHX counter 47 (no result: NS1 inh)
COC(=O)CCNC(=O)c1ccc2nc(Cc3ccc(OC)c(OC)c3)oc2c1	CHX counter 24, Shiga inhibitor 29
COc1ccc(C=C2C(=O)c3ccccc3C2=O)cc1O	CHX counter 38, Shiga inhibitor 115 (no result: NS1 inh)
COC(=O)Cc1c(C)c2ccc(OC3CCCCC3=O)c(C)c2oc1=O (centres undefined)	none
NC(=O)c1cc([N+](=O)[O-])ccc1N1CCN(Cc2ccccc2)CC1	none
CCn1cc(CCCC(=O)NCc2ccc(OC)cc2)c2ccccc21	none
CCc1ccc(NC(=O)CSc2nnnn2C)cc1	CHX counter 56.5, Shiga inhibitor 78.1
COc1ccc([N+](=O)[O-])cc1NS(=O)(=O)c1cccc(C(=O)O)c1	none
O=C(/C=C/c1ccc(-c2ccccc2)o1)c1ccccc1	CHX counter 74, Shiga inhibitor 72
O=C(COC(=O)c1ccccc1Nc1ccc(SC(F)F)cc1)NC1CC1	CHX counter 73, Shiga inhibitor 75
O=C(COc1ccccc1Cl)Nc1ccccc1C(=O)N1CCOCC1	CHX counter 18.1
COCCNC(=O)/C(C#N)=C/c1ccc(OC(=O)c2cccs2)c(OC)c1	none (no result: NS1 inh)
CC1CC(C)CN(c2nc(N(C)c3ccccc3)nc(N)c2[N+](=O)[O-])C1 (centres undefined)	none
CC(C)OC(=O)C(C)Oc1ccc(C(=O)NCCc2ccccc2)cc1 (centres undefined)	CHX counter 25, Shiga inhibitor 40
COc1ccccc1Oc1ncnc2c1cnn2-c1ccccc1	CHX counter 43, Shiga inhibitor 117 (no result: NS1 inh)
CCOc1ccccc1N(CC)C(=O)c1ccc2c(=O)n3c(nc2c1)CCCCC3	none
CCCn1c(SCC(=O)NC2CCCC2)nnc1-c1cccnc1	none
O=C(COc1ccc(C(=O)NCCc2ccccc2)cc1)Nc1ccccc1	none
CCCCN(CC)CCCNC(=O)C1CCN(c2ncnc3c2sc2cccc(F)c23)CC1	none (no result: NS1 inh)
O=c1[nH]c(N/N=C\c2ccc(F)cc2)nc2ccccc12	CHX counter 34, Shiga inhibitor 80
CCOC(=O)/C(=N/Nc1ccc(C)cc1)S(=O)(=O)c1ccc(Cl)cc1	CHX counter 23
Cc1cccc(Nc2nc(-c3ccccn3)cs2)n1	CHX counter 37, Shiga inhibitor 63
NC(=O)C1CCN(CC(=O)Nc2ccccc2C(=O)NC2CC2)CC1	none (no result: CHX counter, NS1 inh, Shiga inhibitor)
COc1cccc(OCc2cc(C(=O)N3CCCC3c3ccccn3)no2)c1 (centres undefined)	CHX counter 70, Shiga inhibitor 62
CC1CN(S(=O)(=O)c2cccc(C(=O)N(C)C3CCN(C)CC3)c2)CC(C)O1 (centres undefined)	none (no result: CHX counter, NS1 inh, Shiga inhibitor)
N=S(=O)(O)Cc1noc2ccccc12	none (no result: CHX counter, Shiga inhibitor, SARS PLpro yeast)
OCC1(Cc2ccc(Cl)cc2)CCN(CC2CC=CCC2)CC1 (centres undefined)	none
CSc1ccc(CN2CCC(n3nccc3NC(=O)C3CCOC3)CC2)cc1 (centres undefined)	none
CN(CC(=O)Nc1ccccc1C(F)(F)F)C(=O)c1cc([N+](=O)[O-])ccc1N1CCOCC1	none
Cc1cc(/C=N/N2CCN(C)CC2)c(C)n1-c1ccc(Cl)cc1	none
COc1cccc(OCc2cc(C(=O)N3CCNC(=O)C3Cc3ccccc3)no2)c1 (centres undefined)	CHX counter 40, Shiga inhibitor 74
Cc1ccc2cc(C)c3nnc(SCC(=O)Nc4nc5c(s4)CCCC5)n3c2c1C	CHX counter 12
O=C(CSc1nnc2ccccn12)NCc1cccs1	CHX counter 21, Shiga inhibitor 52
CCCC(=O)Nc1nc2ccc(NC(=O)c3ccccc3F)cc2s1	CHX counter 21, Shiga inhibitor 47
Cc1cc(C)c2c(c1)c1nnc(SCCN3CCOCC3)nc1n2C	none
Cc1nc(C(F)(F)F)c(C(=O)O)cc1-c1nc(-c2ccccc2)cs1	none
Cc1cccc(OCC(=O)Nc2nccs2)c1C	CHX counter 67, Shiga inhibitor 67
Clc1cccc(Cl)c1CNc1ccc(N2CCCC2)cc1	CHX counter 20
COc1ccc2c(c1)CCc1c(C(=O)NCc3ccco3)noc1-2	CHX counter 34, Shiga inhibitor 67
C=C(C)[C@H]1CN[C@H](C(=O)O)[C@H]1CC(=O)O	Shiga inhibitor 47! (no result: SARS PLpro yeast)
O=c1oc2ccc(Cl)cc2cc1-c1ccccc1	none
COc1cc(Cl)c(C)cc1NC(=O)CSC1=NCCS1	none (no result: CHX counter, NS1 inh, Shiga inhibitor)
CCOc1ccc(CNC(=O)C2CCN(c3nn4c(=O)cc(C)nc4s3)CC2)cc1	none
COc1cc(/C=N/NC(N)=S)ccc1OCC(=O)Nc1ccc(C)cc1	none
FC(F)(F)c1cc(NC(=S)N2c3ccccc3-n3cccc3[C@H]2c2cccnc2)cc(C(F)(F)F)c1	none (no result: CHX counter, Shiga inhibitor, SARS PLpro yeast)
O=C(Nc1cccc(N2CCCC2)c1)c1cccs1	CHX counter 27, Shiga inhibitor 72
CC(C)NCC(O)COc1ccc2c(c1)CCC2 (centres undefined)	CHX counter 32, Shiga inhibitor 110
O=C(O)/C=C/c1ccc([N+](=O)[O-])o1	none (no result: NS1 inh)
O=C(NC1CCSc2ccccc21)c1ccccc1F (centres undefined)	CHX counter 31, Shiga inhibitor 54
CCN(CCN1CCCC1)C(=O)C1CCC(=O)N(CCCN2CCOCC2)C1 (centres undefined)	none
